This excerpt belongs to a sample that is enriched for hits.
CD40 NFkB inh – CD40 pathway inhibition in BL2 cells | BL2 NF-kB luciferase reporter, CD40L-induced, 4 h | inhibition, % at 10 µM | 83,000 tested, 0.94% active | AID 1053188;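 active means mean inhibition of at least 50% with a set share of replicates also reaching that level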;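 further: 0% = neutral control wells and 100% = IKK inhibitor VII at 50 µM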
Active calls of the source: *; [ ] = remark or other dose.

SMILES | CD40 NFkB inh
COc1ccc(-c2ccc([C@@H]3[C@H](C#N)N(C(=O)NC4CCCC4)[C@H]3CO)cc2)cc1 | 4
CCCCn1c(=N)n(CC(=O)O)c2ccccc21 | 6
C/C=C/c1ccc([C@H]2[C@@H](CO)N(CC3CCCC3)[C@H]2CNC(C)=O)cc1 | -2
CC(=O)Nc1ncnc2c1c(-c1ccc(Cl)cc1)nn2C(C)(C)C | 7
COc1cc(C(=O)O[C@H]2CC(C)=CC[C@@]3(C)CC[C@@](O)(C(C)C)[C@H]23)ccc1O | 52*
O=C(O)c1cc(-c2ccccc2)nc2ccccc12 | -4
O=C(/C=C/Sc1ccccc1)c1ccccc1 | -26
C[C@H](CO)N1C[C@H](C)[C@H](CN(C)Cc2ccc(C(F)(F)F)cc2)OCc2ccccc2-c2ccccc2C1=O | 15
CCN1/C(=C/c2sc(-c3ccccc3C)c[n+]2C)Sc2ccccc21 | 68*
COCCn1c(C)cc(C(=O)COC(=O)c2ccc(Br)o2)c1C | 48*
COc1ccc(/C=N/NC(=O)CC(=O)N/N=C/c2ccc(OC)cc2)cc1 | 3
COc1ccc(C(=O)O/N=C2\C(=O)N(C)c3ccccc32)cc1 | 60*
Cc1ccc(S(=O)(=O)N[C@H]2CC[C@@H](CCn3cc(C4CCCC4)nn3)O[C@H]2CO)cc1 | 2
O=C(C[C@H]1C[C@@H]2c3cc(NC(=O)NC4CCCC4)ccc3O[C@@H]2[C@H](CO)O1)NCc1ccccc1 | 0
COc1cccc(CC(=O)n2nc(N)c3cc4ccc(OC)cc4nc32)c1 | 4
CCCC(=O)NNC(=O)CCC(=O)Nc1ccccc1Cl | 9
O=C(NC1CCC1)[C@@H]1[C@@H](CO)[C@@H]2Cn3c(ccc(C4=CCCC4)c3=O)[C@@H]2N1C(=O)C1CCCC1 | -6
CCCCCCCCCCCCCCCC[n+]1ccccc1 | 99*
C[C@H](CO)N1C[C@H](C)[C@@H](CN(C)Cc2ccc3c(c2)OCO3)OCc2ccccc2-c2c(n(C)c3ccccc23)C1=O | 17[25 µM]
CN(C)C(=O)c1cccc(-c2ccccc2[C@@H]2[C@H](C#N)N(C(=O)C3CCC3)[C@H]2CO)c1 | -5[25 µM]
C[C@H](CO)N1C[C@H](C)[C@@H](CN(C)Cc2cncnc2)Oc2ncc(C#Cc3ccccn3)cc2C1=O | -14[25 µM]
O=C(C[C@@H]1C=C[C@H](NC(=O)c2cccc(F)c2)[C@H](CO)O1)NCc1ccccc1 | 5
CCc1cnc(N2[C@H](C#N)[C@H](c3ccc(C#Cc4ccccc4F)cc3)[C@H]2CO)s1 | 73*[25 µM]
CCCNC(=O)N1[C@H](C#N)[C@@H](c2ccc(-c3ccccc3F)cc2)[C@@H]1CO | 2[25 µM]
COCCNC(=O)C1CCCN(Cc2ccc(C(C)C)cc2)CC1 (configuration not stated) | 7
SMILES | CD40 NFkB inh
CC=Cc1ccc2n(c1=O)C[C@H]1[C@H](CO)[C@@H](C(=O)NC3CCCC3)N(CC3CCCCC3)[C@@H]21 (mixture of isomers) | 13[25 µM]
COc1cccc(S(=O)(=O)N2[C@@H]3CNC[C@H]2C3c2ccc(/C=C/c3ccccc3)cc2)c1 (some centres not stated) | -4[25 µM]
CN(C)CC(=O)N[C@H]1CC[C@H](CCNC(=O)C2CCC2)O[C@H]1CO | 6[25 µM]
Cn1cnc(CCNC(=O)C[C@H]2CC[C@@H]3[C@H](COC[C@@H](O)CN3C(=O)Nc3ccc(C(F)(F)F)cc3)O2)c1 | 21[25 µM]
Cc1noc(C)c1C(=O)N(C)C[C@H]1OCc2ccccc2-c2ccccc2C(=O)N([C@@H](C)CO)C[C@H]1C | -13[25 µM]
CN1c2ccc(C#Cc3cccnc3)cc2[C@@H]2[C@@H](CCN2C(=O)c2cccc(F)c2)[C@H]1CO | 9[25 µM]
O=C(Nc1ccc2c(c1)OCO2)N[C@H]1CC[C@H](CCNC(=O)C2CCCC2)O[C@@H]1CO | -7
COc1ccccc1C(=O)Nc1ccc2c(c1)C(=O)N(C)[C@H]1CC[C@H](CC(=O)Nc3cccc(C(C)C)c3)O[C@@H]1CO2 | 57*[25 µM]
C[C@@H]1CN([C@@H](C)CO)C(=O)Cc2cc(NS(=O)(=O)c3ccc(F)cc3)ccc2O[C@@H]1CN(C)Cc1ccc(C(F)(F)F)cc1 | 47*
Nc1ccc2nc(Cc3ccccc3)[nH]c2c1 | 1
N#Cc1ccc(-c2ccc(C3[C@@H]4CN(C(=O)C5CCCC5)C[C@H]3N4)cc2)cc1 (some centres not stated) | 3

High-throughput results from PubChem.
